# Assay outcomes as filed in PubChem.
# Hits are enriched below; roughly 5% of the tested compounds scored in any of these assays.
# Vaccinia Venus = qHTS for Stage-Specific Inhibitors of Vaccinia Orthopoxvirus: Venus Reporter Primary qHTS; Vaccinia virus Venus reporter expression, fluorescence; Potency, µM (highest dose often 36.5 µM), usual class: inhibitors; hit rate 0.46% among 330,000; AID 720580, 2013; calls by dose curve; tested in A549 cells; note: nearly all actives have a fitted effect of over 30% in size
# Vaccinia mCherry = qHTS for Stage-Specific Inhibitors of Vaccinia Orthopoxvirus: mCherry Reporter Primary qHTS; Vaccinia virus mCherry reporter infection, fluorescence; Potency, µM (titrated, usually from 36.5 µM), actives largely listed as inhibitors; hit rate 0.63% among 310,000; calls by dose curve; tested in A549 cells; note: nearly all actives have a fitted effect of over 35% in size
# HCMV inh = qHTS Assay for inhibitors of the human cytomegalovirus (HCMV); activity change, negative = inhibition, % at 57.5 µM; HFF cells, HCMV-luciferase reporter, 72 h; stronger effect = lower value; hit rate 4.5% among 410,000; in the data active = activity change below about -60%; inconclusive = no clear call, values can overlap the other calls; inactive = above about -39%
#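 Inhibition of viral replication was scored as loss of reporter luminescence in HFFs infected with HCMV-luciferase (MOI 1 PFU/cell) for 72 h; compounds tested at 2 doses, normalized to buffer and Salinomycin controls.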
# Tb PYK inh = qHTS of Trypanosoma Brucei Inhibitors | pyruvate kinase (Trypanosoma brucei), Q57TT1 | TbPYK enzyme, Kinase-Glo Plus ATP luminescence, 45 min | Potency, µM (series often up to 76.8 µM), hits mostly inhibitors | hit rate 0.12% among 410,000 | AID 624173, 2012; note: nearly all actives have a fitted effect of over 50% in size
#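 TbPYK + substrate in 50 mM TEA pH 7.2, 100 mM KCl, 10 mM MgCl2, 0.05% BSA, 0.01% Tween-20; cpd pinned; ADP 130 uM final; 45 min RT; Kinase-Glo Plus 10 min; luminescence endpoint.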
# LmPK inh = qHTS Assay for Inhibitors of Leishmania Mexicana Pyruvate Kinase (LmPK). Q27686. purified LmPK, Kinase-Glo ATP luminescence, 1 h. Potency, µM (series often up to 57.5 µM), usual class: inhibitors. hit rate 0.37% among 290,000
# Target sequence (Q27686 whole entry, looked up): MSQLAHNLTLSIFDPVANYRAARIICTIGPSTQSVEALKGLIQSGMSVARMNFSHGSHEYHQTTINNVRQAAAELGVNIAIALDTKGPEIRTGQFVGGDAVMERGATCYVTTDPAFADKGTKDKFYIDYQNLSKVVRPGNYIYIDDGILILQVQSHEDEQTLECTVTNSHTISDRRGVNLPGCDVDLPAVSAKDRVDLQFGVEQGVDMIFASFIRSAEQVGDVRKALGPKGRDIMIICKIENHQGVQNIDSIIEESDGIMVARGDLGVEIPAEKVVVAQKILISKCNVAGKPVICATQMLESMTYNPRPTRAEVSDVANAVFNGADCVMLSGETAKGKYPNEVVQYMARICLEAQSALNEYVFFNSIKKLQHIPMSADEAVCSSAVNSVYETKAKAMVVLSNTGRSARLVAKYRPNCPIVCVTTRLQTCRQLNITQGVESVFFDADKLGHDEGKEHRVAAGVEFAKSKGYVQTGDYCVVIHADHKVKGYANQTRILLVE
#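 Purified LmPK (0.1 nM) converted ADP (0.1 mM) to ATP with PEP (0.5 mM) in imidazole buffer pH 7.2 with KCl and MgCl2, 1 h at room temperature. ATP was read by Kinase-Glo luminescence; data normalized to uninhibited and no-enzyme controls.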
# A number is an active result; . = inactive; ? = inconclusive; / = no result given; + = active, no number; ! = repeats disagree; [ ] = another dose, or the depositor's remark. Unless noted, calls come from the whole dose curve; as a rule, active = well fitted curve in the direction sought with a large enough effect; inconclusive = small, poorly fitted or top-dose-only effect, or another doubt; inactive = no such curve, though single readings can be large; an effect the other way counts as inactive or inconclusive.
SMILES,Vaccinia Venus,Vaccinia mCherry,HCMV inh,Tb PYK inh,LmPK inh
CCCc1cc(-c2[nH]ncc2-c2ccc3c(c2)OCCCO3)c(O)cc1OC,/,/,.,/,.
Nc1ccc(N(c2ccccc2)c2ccc(N)cc2)cc1,28.2µM,?,?,.,.
COC(=O)CC1(c2ccccc2)C(=O)c2ccccc2C1=O,/,/,.,.,.
COc1cc(N(C(=O)Cc2cccs2)C(C(=O)NC2CCCCC2)c2cccc(OC)c2OC)ccc1-n1cnnn1 (stereo not given),.,.,.,.,.
CCc1ccc(NCc2ccc(OC)c(Cn3ccnc3)c2)cc1,/,/,-64,.,.
CC(=O)NC(CC(=O)NCC(c1ccco1)N(C)C)c1ccccc1 (stereo not given),/,/,.,.,.
Cc1ccc(NC(=O)c2c(C(F)(F)F)nn(C)c2SCc2cccc(C(F)(F)F)c2)cc1C,/,/,-88,.,.
CCCCCCn1c(CN2CCN(Cc3ccccc3)CC2)nc2c1c(=O)n(C)c(=O)n2C,/,/,.,.,.
CN(C(=O)c1ccc2c(c1)N(Cc1ccccc1F)C(=O)c1ccccc1S2(=O)=O)C1CCCCC1,.,.,?,.,/
NCCc1nnc(SCc2c(Cl)cccc2Cl)o1,/,/,.,.,.
CCOC(=O)/C=c1\s/c(=C\c2c(OC)ccc3ccccc23)c(=O)n1CC(=O)NCC1CCCO1 (stereo not given),/,/,-95,.,.
CC1(C(=O)Nc2ccc(Cl)c(C(F)(F)F)c2)Cc2c(-c3ccc(C(N)=O)cc3)ccnc2O1 (stereo not given),.,.,-61.7,.,/
CCCOc1ccc(C(=O)N2CC3(CC(c4cccc(NC(=O)[C@@H]5CCC(=O)N5)c4)=NO3)C[C@H]2C(=O)NC2(C(N)=O)CC2)cc1 (stereo not given in full),.,.,-64,.,.
COc1ccc(CNC(=O)C2CCC(CNS(=O)(=O)c3ccc4c(c3)CCCC(=O)N4)CC2)cc1 (stereo not given),.,.,.,.,/
CCOC(=O)c1ccc(N2C(=O)c3n[nH]c(-c4ccco4)c3C2c2ccccc2OC)cc1 (stereo not given),.,?,-101,.,/
COc1cc(OC)c2cc(C(=O)N/N=C/c3ccccc3O)[nH]c2c1,?,1.1µM,-96,.,.
O=C1CCC/C(=N\NC(=O)c2ccc(NS(=O)(=O)c3ccc(Br)cc3)cc2)C1,.,.,.,.,.
COc1ccc(CCCC(=O)N/N=C/c2cccc(OC)c2O)cc1C,?,?,-99,.,.
CCOc1ccc(Oc2ccccc2NC(=O)C2=COCCO2)cc1,.,.,.,.,/
O=C(CNC(=O)c1ccco1)N=Nc1c(O)n(CCc2ccccc2)c2ccccc12,/,/,-84,.,.
Nc1cc(Cl)c2nonc2c1[N+](=O)[O-],10µM,10µM,-95,.,.
CCCn1cc(S(=O)(=O)c2ccc(F)cc2)c(=O)c2cc(OCC)ccc21,.[7.34 µM],.[7.34 µM],-67,.,.
O=C(N/N=C/c1ccccc1)c1sccc1OCc1ccc(F)cc1,.,/,-62,.,.
COc1ccc(N/C(N)=N/c2nc(CSc3nnc(C)s3)cc(=O)[nH]2)cc1,.,.,.,.,.
COc1ccc(-c2cn3cccnc3n2)cc1NC(=O)Nc1cc(C)ccc1C,.,.,-69.4,.,/
SMILES,Vaccinia Venus,Vaccinia mCherry,HCMV inh,Tb PYK inh,LmPK inh
Cc1cc(NC(=O)CSCCc2ccncc2)no1,.,.,.,.,.
CCc1ccc(/C=N/NC(=O)c2ccccn2)cc1,.,.,.,.,13µM
C[CH2][Hg][S]c1ccccc1C(=O)O,11.2µM,?,-95.5,11.2µM,/
NC(=S)N=Nc1c(O)n(Cc2ccccc2)c2ccccc12,0.316µM,?,?,.,.
COc1ccc2[nH]c(C(=O)N/N=C/c3ccccc3OC)cc2c1,/,/,.,.,.
COCCCn1c(=N)c(C(N)=S)cc2c(=O)n3cccc(C)c3nc21,.,.,?,.,/
O=C(c1c[nH]c(=O)n(-c2ccccc2)c1=O)N1CCc2ccccc21,/,/,.,.,.
CCn1c2ccccc2c2cc(NC(=O)COC(=O)Cc3cn4ccsc4n3)ccc21,10µM,/,.,.,.
Cc1ccc(-c2csc(NC(=O)c3ccc4c(=O)n5c(nc4c3)CCCCC5)n2)cc1,.,.,-66.4,.,.
COc1ccc([N+](=O)[O-])c(C=CC(=O)c2ccccn2)c1,.,.,.,.,/
O=C(NCc1ccco1)c1ccc([N+](=O)[O-])o1,.,.,-66,.,.
Cc1cc(C)c(S(=O)(=O)N2CCN(C(=O)c3c(C)nn(-c4ccccc4)c3Cl)CC2)c(C)c1,?,.,-72,.,/
COc1cc(OC)cc(C(=O)NC(=S)NNC(=O)c2cnccn2)c1,.,.,-88.8,.,.
Cc1csc(SCC(=O)c2c(N)n(CC(C)C)c(=O)n(C)c2=O)n1,.,.,-75,.,.
COc1ccc(/C=C/C(=O)c2ccccn2)cc1,.,.,.,?,8.91µM
O=C(Nc1ccc2c(c1)CCC2)Nc1ccc2c(c1)OCO2,.,.,.,.,.
CS(=O)(=O)N1CCN=C1SCc1cccc(F)c1,/,/,.,.,.
CCOC(=O)C(=O)N(C)c1c(CC)nc2c(OCc3ccc(Cl)cc3)cccn12,.,.,.,.,/
Cc1cc(C)cc(OCC(=O)NNC(=S)NC(=O)C2CC2)c1,.,?,-80,.,.
O=C(COC(=O)c1ccc(S(=O)(=O)NCc2ccco2)cc1)Nc1ccc(Cl)cn1,.,?,.,.,.
COc1ccc(CCNC(=O)c2cc3c(=O)n(C)c4ccccc4c3n2C)cc1OC,.,.,.,.,.
COc1ccccc1OCCn1cc(/C=N/NC(=O)c2ccncc2)c2ccccc21,.,.,.,.,.
COc1cc(/C=C2\SC(=S)N(CCC(=O)Nc3ccccc3O)C2=O)cc(OC)c1OC,/,/,-69,.,.
Cc1ccc(/C=C2\C(=O)NC(=S)N(c3ccccc3F)C2=O)s1,.,.,-101,32µM,.
O=C(N/N=C/c1cn(-c2cccs2)nc1-c1ccccc1)c1ccccc1O,?,13µM,.,.,.
Nc1ncnc(N2CCc3ccccc32)c1[N+](=O)[O-],.,.,-83,.,.
